Screens deposited in PubChem BioAssay by National Center for Advancing Translational Sciences (NCATS).
Hits are enriched below; roughly 6.3% of the tested compounds scored in any of these assays.
TGFb SMAD3 inh: qHTS for Inhibitors of TGF-b | 1.2% of 410,000 active | AID 588855, 2011 | HepG2 CAGA-GFP TGF-b/SMAD3 reporter, GFP fluorescence, 18 h; TGF-beta stimulated, 500 pg/mL final | Potency, µM (top dose mostly 46.1 µM), without a hit: at the highest dose activity, negative = inhibition, usual class: inhibitors; note: % is set by controls: 0 for no effect and ±100 for the full control effect; nearly all actives have a fitted effect of over 65% in size
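Smad-responsive CAGA-GFP expression was quantified in HEPG2 cells exposed to compounds and 500 pg/mL final TGF-beta for 18 h at 37 degrees C; unstimulated wells defined full inhibition.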
VP16 counter: VP16 counterscreen qHTS for inhibitors of ROR gamma transcriptional activity; 3.5% of 310,000 active; AID 2546, 2010; Potency, µM (titrated, usually from 53.6 µM), without a hit: top-dose activity, negative = inhibition, actives largely listed as inhibitors; Drosophila S2 Gal4-VP16 UAS-luciferase, luminescence, 20 h;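 note: Gal4-VP16 expression switched on by copper sulfate through the metallothionein promoter; % is set by controls: 0 for no effect and ±100 for the full control effect; nearly all actives have a fitted effect of over 50% in size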
HepG2 tox: qHTS for Inhibitors of TGF-b: Cytotox Counterscreen. Potency, µM (titrated, usually from 46.1 µM), inactives show at the highest dose activity change, negative = cytotoxicity, usual class: cytotoxic. HepG2 CAGA-GFP viability, ATP luminescence, 18 h. 0.76% of 410,000 active
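HepG2 CAGA-GFP cells (1000/well, DMEM with 1% FBS) received compound, then TGF-beta at 500 pg/mL final, and were incubated 18 hours at 37 degrees C. Viability was read by CellTiter-Glo luminescence. Media-only wells were set as complete cell-killing and DMSO as no toxicity.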
ATXN2 expr inh: Primary qHTS for Inhibitors of ATXN expression; Potency, µM (doses to about 57 µM), for the others: at the highest dose activity change, negative = inhibition, actives largely listed as inhibitors; 0.72% of 360,000 active; HEK-293 ATXN2-luciferase reporter, luminescence, 24 h; note: % is set by controls: 0 for no effect and ±100 for the full control effect; nearly all actives have a fitted effect of over 55% in size
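ATXN2-luciferase reporter cells (luciferase flanked by upstream and downstream ATXN2 gene portions) were treated 24 h at 37 °C with compounds at up to 57 uM. SteadyGlo luminescence gave expression; GF-AFC fluorescence gave viability.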
S2 tox: Viability Counterscreen for Primary qHTS for Inhibitors of ATXN expression | S2 cells (HEK-293 line with an ATXN2-luciferase reporter) viability, CellTiter-Fluor protease fluorescence, 24 h | Potency, µM (top dose mostly 56.7 µM), usual class: cytotoxic | 0.49% of 400,000 active | AID 651635, 2014; note: nearly all actives have a fitted effect of over 40% in size
RORgamma inh: qHTS for inhibitors of ROR gamma transcriptional activity; Potency, µM (top dose mostly 53.6 µM), inactives show at the highest dose activity change, negative = inhibition, actives largely listed as inhibitors; Drosophila S2 Gal4-RORgamma UAS-luciferase reporter, 20 h; 5.4% of 310,000 active; Nuclear receptor ROR-gamma (Mus musculus), P51450; note: % is set by controls: 0 for no effect and ±100 for the full control effect; nearly all actives have a fitted effect of over 60% in size
Target sequence (P51450 whole entry, looked up, the tested form may be a part): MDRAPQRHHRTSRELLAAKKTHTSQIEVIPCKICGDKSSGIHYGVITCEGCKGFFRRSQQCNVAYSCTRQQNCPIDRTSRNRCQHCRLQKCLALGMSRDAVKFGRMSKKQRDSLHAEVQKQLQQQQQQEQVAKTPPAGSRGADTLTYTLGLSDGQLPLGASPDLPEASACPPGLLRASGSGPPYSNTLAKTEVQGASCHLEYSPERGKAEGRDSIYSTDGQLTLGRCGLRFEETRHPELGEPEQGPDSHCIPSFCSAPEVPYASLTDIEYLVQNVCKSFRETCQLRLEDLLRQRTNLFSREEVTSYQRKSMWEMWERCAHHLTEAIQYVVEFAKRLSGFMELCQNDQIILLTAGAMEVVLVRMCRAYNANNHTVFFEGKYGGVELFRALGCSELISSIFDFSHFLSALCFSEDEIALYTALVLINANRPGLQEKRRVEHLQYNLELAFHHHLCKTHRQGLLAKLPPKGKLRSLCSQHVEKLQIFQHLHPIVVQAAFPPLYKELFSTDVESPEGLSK
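Luminescence from a UAS-regulated Photinus luciferase reporter in stably transfected Drosophila Schneider cells is measured; decreased signal marks ROR gamma inhibition. Fusion expression is induced by 700 uM copper sulfate for 20 hr.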
An asterisk follows results filed as active; i = inactive; ? = inconclusive; nt = no result shown; ! = not active in a repeat; [ ] = dose if it differs, or a comment. Calls come from the whole dose curve; as a rule, active = well fitted curve in the direction sought with a large enough effect; inconclusive = small, poorly fitted or top-dose-only effect, or another doubt; inactive = no such curve, though single readings can be large; an effect the other way counts as inactive or inconclusive. Potency is the fitted concentration of half-maximal effect.

SMILES | TGFb SMAD3 inh | VP16 counter | HepG2 tox | ATXN2 expr inh | S2 tox | RORgamma inh
N#C/C(C(=O)Nc1ccc(Cl)cc1)=C(/S)Nc1ccccc1 | 11µM* | ? | 11µM* | -23% | i | ?
CC(C)c1ccc(NC(=O)c2cc(S(=O)(=O)NC3CCCCC3)ccc2F)cc1 | ? | nt | 13µM* | ? | ? | nt
COc1cc(OC)cc(C(=O)NC2CCN(CCCOc3ccccc3)CC2)c1 | -7% | 0% | -32% | ? | i | 6%
CC1=C(C(=O)Nc2ccccc2)C(c2ccc(C)cc2)N=C(Nc2nc3ccccc3o2)N1 (configuration not stated) | ? | 11µM* | 11µM* | ? | ? | ?
COC(=O)[C@@]12CCCN1[C@H](c1ccc(-c3ccc(OC)cc3)cc1)[C@@H]1C(=O)N(C)C(=O)[C@@H]12 | -12% | nt | -21% | -8% | i | nt
O=C(CCc1c[nH]c2ccccc12)NCc1ccncc1 | -5% | 8% | -9% | -16% | i | 19%
Cc1csc(NC(=O)c2cc([N+](=O)[O-])cc([N+](=O)[O-])c2)n1 | -20% | 2µM* | -48% | -4% | i | ?
CCOC(=O)c1ccc(Nc2nc3nonc3nc2Nc2cccc(C)c2C)cc1 | ? | nt | -45% | nt | nt | nt
Cc1nc(-c2ccc(C(F)(F)F)cc2)sc1C(=O)NN | -18% | 3.5µM* | -15% | 16µM* | i | 4.5µM*
N#Cc1nc(COc2ccccc2)oc1NCCN1CCOCC1 | 2% | -2% | -5% | 16% | i | 18%
NC(COCc1ccccc1)c1csc(Nc2ncccn2)n1 (configuration not stated) | 0% | nt | -1% | 6% | i | nt
Cc1ccc2nc(NC(=O)CSc3[nH]c(=O)ncc3C)sc2c1 | 6% | nt | 2% | 18% | i | nt
Cn1c(=O)c(C(=O)NNC(=O)c2ccccc2F)c(O)c2ccccc21 | ? | ? | -6% | -18% | i | 18µM*
CC1=CC(C)(C)Nc2ccc(OC(=O)CCN3C(=O)c4ccccc4C3=O)cc21 | ? | 5.6µM* | -72% | 25µM* | nt | ?
CN1CCN(CCNC(=O)Nc2ccccc2C(F)(F)F)CC1 | 2% | -1% | 27% | -6% | i | -11%
CCOc1ccccc1CNC(=O)C1CCN(c2nnc(C)c3c(C)n(-c4ccc(C)cc4)nc23)CC1 | 11µM* | 18µM* | 10µM*! | ? | nt | 13µM*
CCOC(=O)C1=CC[C@@H](c2ccccc2)N(S(=O)(=O)c2ccc(C)cc2)[C@H]1C | ? | nt | 22µM* | -3% | i | nt
Cc1ccc(NC(=O)C2(c3ccc4c(c3)OC(F)(F)O4)CC2)nc1-c1cccc(C(=O)O)c1 | nt | nt | nt | 0.086µM* | nt | nt
CCOC(=O)c1cc(-c2ccc(F)cc2)n(CCC(=O)NC2CCN(Cc3ccccc3)CC2)c1C | ? | 1% | 13µM* | ? | ? | -42%
CCN(CC)c1ccc(/C=C/C(=O)c2cccnc2)cc1 | -19% | -5% | -5% | nt | i | 6%
O=C(N/N=C/c1ccc([N+](=O)[O-])cc1)c1cccs1 | -1% | -4% | -11% | nt | i | ?
O=C(COc1ccc(-c2ccccc2)cc1)N/N=C/c1cc(O)ccc1Br | 13µM* | -25% | -63% | -6% | ? | 19%
CC12C=CC(=O)C=C1CCC1C2=CCC2(C)C1CC[C@@H]2C(=O)CN1CCN(c2cc(N3CCCC3)nc(N3CCCC3)n2)CC1 (some centres not stated) | nt | 2% | nt | nt | nt | 7%
COc1ccc(OC)c(C(=O)Cn2cnc3ccccc3c2=O)c1 | -9% | 5% | -20% | -2% | i | 4%
O=c1[nH]c(NNC(=S)NC2CCCCC2)nc2c1C1(CCCC1)Cc1ccccc1-2 | -13% | 25µM* | -59% | -22% | i | 2.8µM*
SMILES | TGFb SMAD3 inh | VP16 counter | HepG2 tox | ATXN2 expr inh | S2 tox | RORgamma inh
O=C(NCc1cc(C(F)(F)F)ccc1Cl)c1cccc2c1C(=O)c1ccc(N3CCCCC3)cc1S2(=O)=O | 7% | nt | -1% | -2% | i | nt
C=C(C)C1Cc2nc(N)nc(C)c2C1 (configuration not stated) | 25% | -1% | -27% | -1% | i | -4%
Cc1ccc2cc(CN(C)C(=O)c3cccc(Cl)c3)c(=O)[nH]c2c1 | 1% | nt | -21% | -14% | i | nt
CC(=O)N1CCN(/[N+]([O-])=N/Oc2ccc([N+](=O)[O-])cc2[N+](=O)[O-])CC1 | ? | nt | -98% | nt | nt | nt
CCOC(=O)NC1CCc2cc(OC)c(OC)c(OC)c2-c2ccc(SC)c(=O)cc21 (configuration not stated) | 0% | nt | 12% | -3% | ? | nt
Cc1ccc(-c2nnc3ccc(SCC(=O)c4ccccc4)nn23)cc1 | 8% | nt | 11% | nt | nt | nt
N#CC1=C(N)C2=CCCC[C@H]2[C@H](c2ccc(Br)cc2)C1(C#N)C#N | ? | 5µM* | 1% | -2% | i | ?
Cc1ccccc1C(=O)Oc1ccc(Br)cc1C(=S)N1CCCC1 | -7% | ? | 3% | -16% | i | 11µM*
O=C(Nc1nccs1)c1ccc(Br)s1 | -12% | ? | -15% | 24% | i | 11µM*
COc1cccc2cc(-c3ccccc3)oc12 | 16% | nt | -23% | -20% | i | nt
O=C1CC(c2nnc(Cc3ccccc3Cl)o2)CN1c1ccccc1 (configuration not stated) | 5% | nt | 3% | 3% | i | nt
COc1cc(Br)cc(/C=N/NC(=O)Cc2ccccc2)c1O | 10µM* | nt | -66% | ? | nt | nt
CC1CCC(C(=O)O)NC1c1ccc(-c2ccco2)cc1 (configuration not stated) | nt | 0%[10 µM] | nt | nt | nt | -4%[10 µM]
Cc1cc(N2CCN(C(c3ccccc3)c3ccccc3)CC2)n2ncnc2n1 | 9% | 13% | -66% | -10% | i | 12%
CCOc1cc(NC(=S)Nc2cccc(OC)c2)c(OCC)cc1NC(=O)c1ccc(C)cc1 | 14% | 16µM* | 0% | 1% | ? | 7.9µM*
Cn1c(=O)c2c(O)c([N+](=O)[O-])c(=O)n(C)c2n(C)c1=O | -2% | -7% | 11µM* | -3% | i | -1%
O=C1c2ccccc2CC[C@H]1CNCCc1ccc(O)cc1 | nt | 11µM* | nt | nt | nt | 14µM*
